# From PubChem BioAssay AID686971 (National Center for Advancing Translational Sciences (NCATS), 2013)
# Screen size: about 360,000 compounds; about 7,500 (2.1%) were called active. Another 8% or so got no clear call; they are omitted. Calls come from the whole dose curve; as a rule, active = well fitted cell-killing curve with a large enough effect; inconclusive = small, poorly fitted or top-dose-only effect, or effect the other way, or another doubt; inactive = no such curve, though single readings can be large or run the other way. The list comes from a sample in which actives are over-represented; it also holds similar structures and randomly drawn compounds. A call without a number means that no potency is given here.
# Experiment: qHTS for induction of synthetic lethality in tumor cells producing 2HG: qHTS for the HT-1080-IDH1KD cell line
# Details: HT-1080 IDH1 knockdown viability, ATP luminescence, 48 h; series mostly up to 46.1 µM
# Outline: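 Using the IDH1-knockdown HT-1080 line run in the same batch and compound series as the NT line, viability after 48 h at 37 °C was determined by CellTiter-Glo luminescence and expressed as % activity.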
# Potency is the fitted concentration of half-maximal effect.
SMILES,Potency,"activity, negative = toxicity"
CCCCCCCN=C(C)c1ccccc1O,inactive,–
Cc1csc(SCC(=O)Nc2ccc(C)c(S(=O)(=O)N(C)C)c2)n1,inactive,–
COc1cccc(/C=N/NC(=O)c2[nH]nc3c2CCc2ccccc2-3)c1O,3.66 µM (active),–
O=C(OC1CC2CC1[C@H]1CCCCN1C2=O)N1CCOCC1 (some centres not stated),inactive,–
CC1(C)CC(=O)C=C(c2ccc(COC(=O)c3cc(F)cc(F)c3)cc2)C1=O,inactive,–
OC[C@@H]1CN(Cc2cccs2)C[C@H](n2cnc3c(NC4CCCC4)ncnc32)O1,inactive,–
COC(=O)C[C@@H]1C=C[C@@H](NC(=O)c2ccc3c(c2)OCO3)[C@@H](CO)O1,inactive,–
COc1ccccc1Cc1c(-c2ccc(Cl)cc2)nc2c3ccccc3ccn12,inactive,–
Cc1ccc(C(=O)Nc2c(-c3ccccc3)[nH][nH]c2=O)cc1,inactive,–
CCOc1ccc(CCN2C(=O)C(=O)N([C@@H](CC(C)C)CN3CCC[C@H]3CN3C(=O)C(=O)NC[C@@H]3Cc3ccccc3)C[C@@H]2CC(C)C)cc1,inactive,–
CC1=C(C(=O)N(C)C)CC(CC(=O)NCCc2ccccn2)C(=O)N1CCC1=CCCCC1 (configuration not stated),inactive,–
CCNC(=O)C1(C)CCN(Cc2ccc(C(=O)OCC)o2)C1 (configuration not stated),inactive,–
Cc1ccc2nc(-c3ccccn3)cc(C(=O)Nc3ccc4c(c3)OCO4)c2c1,inactive,–
OC(c1ccc(F)cc1)c1ncc(-c2cccc(C(F)(F)F)c2)[nH]1 (configuration not stated),inactive,–
Nc1nonc1-c1nc2ccccc2n1Cc1ccc(F)cc1,inactive,–
CN1CN(C)c2ccc([N+](=O)[O-])c3cccc1c23,inactive,–
CCN1CCN(CC(=O)Nc2sc3c(c2C#N)CCC3)CC1,inactive,–
CC(=O)c1ccc(-c2cnc3c(NC=O)cc(-c4cccc(NS(C)(=O)=O)c4)cn23)cc1,8.2 µM (active),–
Cc1nnc(SC(C)C(=O)c2c[nH]c3ccccc23)n1C1CC1 (configuration not stated),inactive,–
O=S1(=O)CC(N2CCN(Cc3ccccc3F)CC2)CN1Cc1cn(Cc2cccc(C(F)(F)F)c2)nn1 (configuration not stated),inactive,–
Cc1ccc(-c2csc(NC3OC(=O)c4ccccc43)n2)cc1 (configuration not stated),11.6 µM (active),–
CCc1nc2c(OCCOc3ccccc3)cccn2c1N(C)C(=O)c1cccs1,inactive,–
CC1(C(=O)NS(=O)(=O)C2CC2)CCCN(C(=O)CSc2ccccc2)C1 (configuration not stated),inactive,–
CCC(C(=O)OCC(=O)Nc1ccccc1-c1ccccc1)c1ccccc1 (configuration not stated),inactive,–
CC1(C)CC(N2CCN(C(c3ccccc3)c3ccccc3)CC2)=CC(=[N+]2CCCCC2)C1,2.59 µM (active),–

SMILES,Potency,"activity, negative = toxicity"
COc1ccc(NC(=O)C2(C)Cc3c(-c4cccc(NC(C)=O)c4)ccnc3O2)cc1OC (configuration not stated),14.6 µM (active),–
CCCC(=O)N1CCC1(C)C(=O)NS(=O)(=O)c1ccc(Cl)cc1 (configuration not stated),inactive,–
COc1ccccc1N1CCN(C(=O)c2ccc(Cl)c(S(=O)(=O)N3CCCC3)c2)CC1,inactive,–
CSc1ccccc1-c1nnc(-c2ccc(Cl)cc2)o1,–,-1.6% [at 9.24 µM] (inactive)
CC(C)(C)Cc1c(C2CCCCC2)nc2ccc(Br)cn12,inactive,–
O=C(COc1ccc(Br)cc1F)NC1CCN(Cc2ccccc2)CC1,inactive,–
O=[N+]([O-])c1ccc(C=NN=Cc2ccc([N+](=O)[O-])cc2)cc1,inactive,–
COc1ccc(/C=N/Nc2ncnc3sc4c(c23)CCCC4)cc1O,20.6 µM (active),–
COc1ccc(/C=N/NC(=O)c2ccncc2)cc1CN1CCCc2ccccc21,inactive,–
O=C(Nc1ccc(F)cc1)Nc1nnc([C@H]2C[C@H](O)[C@@H](CO)O2)s1,inactive,–
Cc1ccc(S(=O)(=O)N[C@H](CO)C(C)C)cc1,inactive,–
Cc1nc(N=C(N)N)nc2c(C)cccc12,32.6 µM (active),–
Cc1ccc(C(=O)NC(C)C(c2cccs2)N2CCOCC2)cc1C (configuration not stated),inactive,–
CC(C)[C@H](NC(=O)N1CC(=O)Nc2ccccc21)C(=O)N[C@@H](Cc1c[nH]c2ccccc12)C(=O)O,inactive,–
O=C(NCCC1CCCCN1S(=O)(=O)c1ccc(F)cc1)C(=O)NC1CC1 (configuration not stated),inactive,–
CCc1ccc(C(CNc2nc(C(F)(F)F)nc3ccccc23)N(C)C)cc1 (configuration not stated),20.6 µM (active),–
CC(C)(C(=O)NO)c1ccccc1,inactive,–
Cc1ccc(OCC(=O)Nn2cnc3ccccc32)cc1,inactive,–
COc1ccc(C(C(=O)Nc2c(C)cccc2C)N2CCN(c3ccc(C)cc3)CC2)cc1 (configuration not stated),inactive,–
COc1ccccc1-c1n[nH]nc1C1=CC(=O)CC(C)(C)C1,inactive,–
Cc1ccc(-c2nc3ccc(Br)cn3c2Cc2ccccc2C(F)(F)F)cc1,inactive,–
COc1cccc(/C=N\NC(=O)C2=NNC(=O)C2C)c1O (configuration not stated),25.9 µM (active),–
C=CCOc1cccc(C2C(C(=O)c3ccc(C)o3)=C(O)C(=O)N2CCN2CCOCC2)c1 (configuration not stated),inactive,–
COc1cccc(OC)c1C(=O)N1CCN(Cc2ccccc2F)CC1,inactive,–
Cc1ccc(S(=O)(=O)N2C[C@H]3C(=O)C[C@@H](c4cccc5ccccc45)N(S(=O)(=O)c4ccc(C)cc4)[C@H]3C[C@H]2c2ccc(Cl)cc2)cc1,inactive,–

SMILES,Potency,"activity, negative = toxicity"
O=C(CCCN1C(=O)C(c2ccccc2)Oc2cccnc21)Nc1ccccc1Br (configuration not stated),inactive,–
COc1cccc(-c2cnc(C(O)c3ccccc3OC)[nH]2)c1 (configuration not stated),inactive,–
O=S(=O)([N-]c1nc2ccccc2nc1-[n+]1ccc(Cc2ccccc2)cc1)c1ccc(Br)s1,20.6 µM (active),–
Cc1cc(C)n2c(NCc3ccccc3)c(CC(C)C)nc2n1,inactive,–
COc1ccc(CCNCc2c(-c3ccccc3)n(C)c3ccccc23)cc1,14.6 µM (active),–
COc1ccc(Nc2cc(C)nc(-n3nc(C)cc3C)n2)cc1,0.794 µM (active),–
COC(=O)C[C@H]1C[C@@H]2c3cc(N(C)C)ccc3O[C@@H]2[C@H](CO)O1,inactive,–
CCOC(=O)c1cnc(-n2nc(C)cc2C)nc1NNc1cc(C)nc(-c2ccccc2)n1,inactive,–
COc1ccc(NC(=O)C2Cc3c(-c4cccc(NC(C)=O)c4)ccnc3O2)cc1OC (configuration not stated),inactive,–
CCCS(=O)(=O)NC(=O)C1(C)CCCN(C(=O)c2cccs2)C1 (configuration not stated),inactive,–
CCc1nc2c(OCc3ccccc3)cccn2c1N(C)C(=O)c1ccco1,inactive,–
COc1ccc(C(C)C)cc1-c1ccc2nncn2c1,inactive,–
CC1(C(=O)Nc2cccnc2)Cc2c(-c3ccccc3)ccnc2O1 (configuration not stated),inactive,–
CCNC(=O)C1(C)CCCN1C(=O)c1ccc(N(C)C)cc1 (configuration not stated),inactive,–
COc1ccc(C(=O)Nc2ccccc2C(=O)N/N=C/c2ccc(O)c(OC)c2)cc1,6.51 µM (active),–
CCCc1cc(=O)[nH]c(SCC(=O)c2cc(C)n(CCC)c2C)n1,–,2.35% [at 9.24 µM] (inactive)
Cc1ccc(CCNC(=O)CN2C(=O)CSc3ccc(S(=O)(=O)N4CCOCC4)cc32)cc1,inactive,–
Cc1ccccc1S(=O)(=O)NC(=O)C1(C)CCN1C(=O)Cc1ccc(Cl)cc1Cl (configuration not stated),inactive,–
CC(=O)NC1=NN(C(C)=O)C(C)(c2ccc(Cl)s2)S1 (configuration not stated),2.31 µM (active),–
C[C@@H]1CN([C@@H](C)CO)C(=O)c2cc(Br)cnc2O[C@@H]1CN(C)C(=O)C1CCCCC1,inactive,–
CN(Cc1ccccc1)C(=O)[C@@H]1CCCN1C(=O)[C@@H]1CCCN1C(=O)c1c(F)cccc1F,inactive,–
NS(=O)(=O)c1ccc(NC(=O)CSc2nnc3c(n2)[nH]c2ccccc23)cc1,inactive,–
COC(=O)[C@]12CCCCC=C1N(Cc1ccccc1)C(=O)[C@H](CC(=O)NCc1ccc(C)o1)C2,inactive,–
COc1ccc(S(=O)(=O)NC(=O)C2(C)CCN2C(=O)COc2ccc(Cl)cc2)cc1 (configuration not stated),inactive,–
Cc1[nH]n(-c2ccc(Cl)cc2)c(=O)c1/C=N/n1c(C)nc2ccccc2c1=O,16.4 µM (active),–

SMILES,Potency,"activity, negative = toxicity"
Nc1nc2cc(Cl)ccc2n1N,inactive,–
COc1ccc(CN2C(=O)C(CC(=O)NCCN3CCOCC3)CC(C(=O)N(C(C)C)C(C)C)=C2C)cc1 (configuration not stated),inactive,–
COc1cccc(-c2nc3nc(C)cc(C)n3c2NC2CCCCC2)c1,inactive,–
CN1CCN(c2ccc3c(c2)OC[C@H](Cc2ccccc2)NS3(=O)=O)CC1,inactive,–
CN(C)CCNC(=O)Nc1cccc(Cl)c1Cl,inactive,–
CCOC(=O)c1cc(NC(=O)c2cccnc2)ccn1,inactive,–
CCn1c(C(O)c2cc(OC)ccc2OC)nc2ccccc21 (configuration not stated),inactive,–
CC1(C)CCSC(/C=C/c2ccccc2)=N1,25.9 µM (active),–
COc1cccc(C(=O)Nc2ccc3nc4n(c(=O)c3c2)CCCCC4)c1,inactive,–
CCCNC(=O)C1(C)CCCN(C(=O)c2cccc(OC(C)=O)c2C)C1 (configuration not stated),inactive,–
CCCCCCN1C[C@H](O)[C@@H](n2cc(C3CC3)nn2)C[C@@H]1c1ccc(Cl)cc1,inactive,–
Cc1noc(C)c1-c1ccc(C(=O)NCc2ccncc2)c2occc12,inactive,–
COc1ccc(/C=N/NC(=O)c2ccccc2)cc1OS(=O)(=O)c1ccccc1,20.6 µM (active),–
Cc1nc(N2CCN(c3ccccn3)CC2)c2c(C)c(C(=O)Nc3ccc(F)c(Cl)c3)sc2n1,inactive,–
C[C@H]1CN([C@@H](C)CO)C(=O)CCCn2cc(nn2)CO[C@@H]1CN(C)S(=O)(=O)c1cccc(C#N)c1,inactive,–
CCCCN(C=O)c1c(CC)nc2c(OCc3ccccc3C(=O)OC)cccn12,inactive,–
Oc1ccccc1-c1cc(-c2ccc(Cl)cc2)n[nH]1,16.4 µM (active),–
Cc1cccc(NC(=O)c2nc[nH]c2C(=O)NCC(=O)OCc2ccccc2)c1,inactive,–
Cc1cc2nc(-c3ccco3)c(Cc3cccc(F)c3)n2c(C)c1Br,20.6 µM (active),–
Cc1ccccc1-c1nc(NC(C)C)nc2cc(-c3ccccc3)sc12,inactive,–
Cc1nc(N2CCN(c3ccccn3)CC2)c2c(C)c(C(=O)Nc3ccc(F)cc3)sc2n1,inactive,–
CCN(CC)C(=O)C1CCCN(Cc2cccc(Cl)c2)C1 (configuration not stated),inactive,–
